The list is not random: actives were taken first. Their share in the collection is about 11%.
HttQ103 aggreg = qHTS Multiplex Assay to Identify Dual Action Probes in a Cell Model of Huntington: Aggregate Formation (GFP) | PC12 HttQ103-GFP aggregates, Acumen cytometry, 40 h | Potency, µM (highest dose often 46.1 µM), for the others: at the highest dose activity change, negative = inhibition, usual class: inhibitors | hit rate 1.1% among 220,000 | AID 1688, 2009; also: potency is read from the fitted curve at half-maximal effect; % is scaled to controls: 0 for no effect and ±100 for the full control effect; nearly all actives have a fitted effect of over 60% in size
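Multiplexed with ATP-based cell death, this channel scores GFP aggregates in PC12 cells expressing inducible HTTex1-Q103-GFP. Induction used 100 nM tebufenozide; compounds were tested in concentration series.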
HPGD block = qHTS Assay for Inhibitors of HPGD (15-Hydroxyprostaglandin Dehydrogenase) | hit rate 4.3% among 150,000 | 15-hydroxyprostaglandin dehydrogenase [NAD(+)] (Homo sapiens), P15428 | Potency, µM, for inactives: at the highest dose activity change, negative = inhibition, hits mostly inhibitors | purified HPGD, NADH fluorescence kinetic, PGE2 substrate; active = well fitted inhibition curve with a large enough effect, not every such curve was filed as active; inconclusive = small, poorly fitted or top-dose-only effect, or another doubt; inactive = no such curve, though single readings can be large or run the other way; also: potency is read from the fitted curve at half-maximal effect; % is scaled to controls: 0 for no effect and ±100 for the full control effect
Target sequence (P15428 whole entry, looked up): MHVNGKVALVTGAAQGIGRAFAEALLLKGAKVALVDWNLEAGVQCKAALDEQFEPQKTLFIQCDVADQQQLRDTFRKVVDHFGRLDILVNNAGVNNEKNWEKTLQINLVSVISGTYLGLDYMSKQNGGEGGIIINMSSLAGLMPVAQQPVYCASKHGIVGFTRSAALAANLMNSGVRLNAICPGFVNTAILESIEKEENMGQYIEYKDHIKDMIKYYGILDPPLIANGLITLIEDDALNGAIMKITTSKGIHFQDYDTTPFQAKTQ
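20 nM HPGD preincubated 15 min at room temperature with compound in 50 mM Tris-HCl pH 8, 0.01% Tween 20. Started with 1 mM NAD+ and 30 uM prostaglandin E2; NADH fluorescence (360/450 nm) read 5 times over 30-s intervals, last minus first.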
ALDH1A1 block = qHTS Assay for Inhibitors of Aldehyde Dehydrogenase 1 (ALDH1A1) | Potency, µM (highest dose often 75.3 µM), inactives show at the top dose activity, negative = inhibition, usual class: inhibitors | hit rate 7.3% among 220,000 | AID 1030, 2008 | Purified ALDH1A1, NADH fluorescence, propionaldehyde substrate | Aldehyde dehydrogenase 1A1 (Homo sapiens), P00352; active = well fitted inhibition curve with a large enough effect, not every such curve was filed as active; inconclusive = small, poorly fitted or top-dose-only effect, or another doubt; inactive = no such curve, though single readings can be large or run the other way;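 also: potency is read from the fitted curve at half-maximal effect; plate controls were no enzyme wells and a reference inhibitor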
Target sequence (P00352 whole entry, looked up): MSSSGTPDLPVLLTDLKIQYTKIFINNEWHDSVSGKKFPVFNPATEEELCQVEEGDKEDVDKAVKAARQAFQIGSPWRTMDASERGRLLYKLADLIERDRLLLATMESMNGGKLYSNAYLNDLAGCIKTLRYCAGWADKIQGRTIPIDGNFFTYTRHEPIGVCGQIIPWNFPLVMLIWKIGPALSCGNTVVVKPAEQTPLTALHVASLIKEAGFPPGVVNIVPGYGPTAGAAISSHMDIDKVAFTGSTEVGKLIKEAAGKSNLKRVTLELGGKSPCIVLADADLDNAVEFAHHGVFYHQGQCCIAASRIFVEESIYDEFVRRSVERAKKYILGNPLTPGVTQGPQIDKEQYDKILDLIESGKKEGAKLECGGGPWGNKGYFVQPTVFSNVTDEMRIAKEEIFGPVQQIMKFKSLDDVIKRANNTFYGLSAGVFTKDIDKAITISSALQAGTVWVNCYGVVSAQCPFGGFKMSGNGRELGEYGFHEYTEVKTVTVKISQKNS
HTT ATP protect = qHTS Multiplex Assay to Identify Dual Action Probes in a Cell Model of Huntington: Cytoprotection (ATP); hit rate 0.14% among 230,000; PC12 HTT-Q103 induced, cytoprotection, ATP luminescence, 40 h; Potency, µM (series often up to 56.4 µM), inactives show cytoprotection (ATP increase), most hits filed as activators; also: potency is read from the fitted curve at half-maximal effect; % of control where 0% means no effect; nearly all actives have a fitted effect of over 45% in size
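Rat PC12, Q103 Htt exon1-GFP fusion, ecdysone promoter; tebufenozide inducer 100 nM final; compound titration; qHTS, 1500 cells/well; ATPlite luminescent read.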
PNC inhibitor = High Content Assay for Compounds that inhibit the Assembly of the Perinucleolar Compartment; hit rate 3.1% among 140,000; activity change (PNC), negative = inhibition, % at 10 µM; PC3M PTB-GFP, PNC prevalence imaging, 16 h; active compounds read low;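 active = readout at or below -70, meaning at least 70% loss of cells showing the perinucleolar compartment, a nuclear body marking cancer cells; inconclusive = readout between -30 and a set limit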;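 also: plate controls were DMSO wells for no effect and camptothecin positive control wells for full effect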
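Read-out is percentage of cells bearing a perinucleolar compartment, from automated 20x imaging of fixed, Hoechst-stained PC3M PTB-GFP cells. Cells were seeded 4 h, then exposed 16 h to compound (23 nl of library stock) in duplicate plates.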
GoLoco inh red = qHTS Assay for Inhibitors of RGS12 GoLoco Motif Activity (Red Fluorophore) | AID 880, 2007 | Guanine nucleotide-binding protein G(i) subunit alpha-1 (Homo sapiens), P63096 | Potency, µM (top dose mostly 61.6 µM), without a hit: top-dose activity, negative = inhibition, actives largely listed as inhibitors | hit rate 0.44% among 230,000 | Gai1:RGS12 GoLoco peptide FP, rhodamine, 10 min; active = well fitted inhibition curve with a large enough effect, not every such curve was filed as active; inactive = no such curve, though single readings can be large or run the other way; also: potency is read from the fitted curve at half-maximal effect; % is scaled to controls: 0 for no effect and ±100 for the full control effect; nearly all actives have a fitted effect of over 30% in size
* marks the source's active call; other numbers are inactive results; u = inconclusive; x = not tested or not shown; [ ] = dose if it differs, or a comment. Unless noted, calls follow the shape of the dose curve; as a rule, active = well fitted curve in the direction sought with a large enough effect; inconclusive = small, poorly fitted or top-dose-only effect, or another doubt; inactive = no such curve, though single readings can be large; an effect the other way counts as inactive or inconclusive.

SMILES	HttQ103 aggreg	HPGD block	ALDH1A1 block	HTT ATP protect	PNC inhibitor	GoLoco inh red
O=C(Nc1ccc(O)c2c(=O)cc(-c3cccc(Cl)c3)oc12)c1ccccc1Cl	22%[9.22 µM]	x	x	6%[10 µM]	x	3%
C=CC(C1=CC(=O)C(OC)=C(OC)C1=O)c1ccccc1 (configuration not stated)	x	20µM*	0%	x	x	-15%
CCOc1ccccc1-n1c(SCC(N)=O)nnc1-c1ccco1	-11%	-14%	25µM*	16%[10 µM]	-20	-6%
CNc1ccc2nnc(C(F)(F)C(F)(F)C(F)(F)F)n2n1	0%[9.22 µM]	x	9%	18%[10 µM]	x	3%
Fc1ccc(COc2cccc(CNCc3ccncc3)c2)cc1	x	x	1%	x	x	1%
CC1CN(C(=O)C(C)Sc2nc3ccccc3s2)CC(C)O1 (configuration not stated)	6%	28µM*	u	-1%	-1	2%
C=CCn1c(O)c(N=NC(=O)CNC(=O)/C=C/c2ccco2)c2ccccc21	30%	-17%	10µM*	3%[10 µM]	-1	1%
COc1ccc(NC(=O)CSc2nnc(Cc3cccn3C)n2-c2ccc(F)cc2)cc1OC	-1%	-16%	25µM*	-14%[10 µM]	-10	7%
COc1ccnc(Oc2ccccc2)c1C(=O)N/C=N/OCc1ccccc1	-20%[9.22 µM]	x	u	-18%[10 µM]	x	2%
COc1cccc(Oc2ccc(N/C=C/C(=O)C(C)(C)C)cc2)c1	7%	-26%	10µM*	x	31	5%
O=C1NC[C@H](c2ccccc2)N1	x	-16%	-9%	-26%	x	1%
CC(C)(C)c1ccc(NC(=O)Nc2ccc(F)cc2)cc1	u	x	10%	-81%	x	8%
CCOC(=O)c1ccc(NC(=O)CC2C(=O)N(c3ccc(F)cc3)C(=O)N2CCC(C)C)cc1 (configuration not stated)	13%	-15%	u	-9%	19	9%
COc1ccc(C/C(C)=N/NC(=O)c2ccc(Cl)cc2)cc1	6%	x	7.1µM*	-28%	x	18%
Cn1cccc1C(=O)N1CCC2(CCCN(C(=O)Nc3ccccc3)C2)CC1	x	-2%	-5%	-9%	x	10%
O=[N+]([O-])c1ccc(O)c(C=Nc2ccc3c(c2)OCO3)c1	-11%[9.22 µM]	x	u	-9%[10 µM]	x	17%
Nc1c(S(N)(=O)=O)cc(S(N)(=O)=O)cc1S(N)(=O)=O	x	-5%	2%[13.5 µM]	10%[10 µM]	x	-1%[14.2 µM]
CCCCNc1nc(SC)nc2nc[nH]c12	x	-3%	6%[13.5 µM]	0%[10 µM]	x	3%[14.2 µM]
C=CC(C1=CC(=O)C(OC)=CC1=O)c1ccccc1 (configuration not stated)	x	u	22µM*	-270%	x	-1%
C[C@@](N)(Cc1c[nH]c2ccccc12)C(=O)O	x	-1%	-3%[13.5 µM]	-3%[10 µM]	x	2%[14.2 µM]
CCOC(=O)c1c(CSc2ccc(C)cc2)n(C)c2cc(Br)c(O)c(CN(C)C)c12	12%[9.22 µM]	x	-13%	13%[10 µM]	x	-6%
CCN1CCc2c(sc(NC(=O)Nc3ccc(Cl)c(Cl)c3)c2C(N)=O)C1	11µM*	-17%	-1%	x	-118*	18%
CC/C=C\C/C=C\C/C=C\C/C=C\C/C=C\C/C=C\CCC(N)=O	x	-7%	-7%	-8%	x	1%
Cc1ccc(S(=O)(=O)c2c(N)n(Cc3ccco3)c3nc4ccccc4nc23)cc1C	13µM*	u	u	-11%	-5	48%
O=C(CSCc1ccc([N+](=O)[O-])cc1)NN=C1CCCCCC1	-14%	0%	5µM*	-22%[10 µM]	-29	5%
SMILES	HttQ103 aggreg	HPGD block	ALDH1A1 block	HTT ATP protect	PNC inhibitor	GoLoco inh red
Cc1ccc(NC2=C(Cl)C(=O)OC2NC(=O)c2ccccc2)cc1 (configuration not stated)	-23%	-4%	-10%	13%[10 µM]	u	-2%
N#Cc1cccc(NC(=O)N2CCCC3(CCN(C(=O)c4ccco4)CC3)C2)c1	x	-23%	22µM*	-15%	x	-15%
Cc1cc(C)c(C(N)=O)c(SCC(=O)c2ccc(Cl)cc2)n1	-25%	-1%	-4%	-12%	33	0%
CCCn1c(SCC(=O)N2c3ccccc3CC2C)nnc1-c1ccco1 (configuration not stated)	17%	-10%	-14%	9%[10 µM]	-100*	-8%
CCCOc1ccc(Br)cc1-c1cc(-c2ccc(Cl)cc2)[nH]c1-c1ccncc1	x	u	u	2%	x	-6%
CCOC(=O)/C(=C\c1cn(C)c2ccccc12)[N+](=O)[O-]	16%	3.5µM*	6.3µM*	-13%[1.9 µM]	-20	6%
COc1cc([N+](=O)[O-])cc(/C=N/N(CCC#N)C(C)=O)c1O	x	x	10µM*	x	x	12%
CN(C)c1ncc2nc(-c3ccccc3)c(=O)n(CCC#N)c2n1	x	x	u	-64%	x	-23%
Cc1nn(C)cc1CN1CCCC(C(=O)c2ccc(-c3ccccc3)c(F)c2)C1 (configuration not stated)	-5%[9.22 µM]	x	1%	26%[10 µM]	x	-5%
COc1ccc(C(=O)N2CCC[C@@]3(CCN(C)C3)C2)cc1	x	-12%	-8%	6%	x	-5%
Cc1ccccc1Cn1nc(C)c(NC(=O)/C=C/c2cnn(C)c2)c1C	2%	1%	2%	x	-114*	-3%
O=S(=O)(c1cccc(C(F)(F)F)c1)N(CCCN1CCOCC1)Cc1cccs1	-3%	-4%	13µM*	9%[0.074 µM]	u	4%
COc1ccc(C(C[N+](=O)[O-])c2c(-c3ccccc3)cc3ccccn23)cc1OC (configuration not stated)	u	2%	-2%	-13%	12	5%

Bioassay records deposited in PubChem by National Center for Advancing Translational Sciences (NCATS).
